Laboratory results published in PubChem BioAssay (NCATS).
Several values for one entry are separate records, joined by “and”; a condition that tells them apart may be missing. Identical values can stand only once. Results filed as inconclusive are left out. Unmarked numbers belong to inactive results. Activity calls are given as the source filed them. The call rests on the fitted dose curve; in most records, active means well fitted inhibition curve with a large enough effect; inconclusive means small, poorly fitted or top-dose-only effect; inactive means flat fitted curve, though single readings scatter. *1 amine or outer side, *2 acyl side, *3 side chain or, on linkers, in order; H or OH if unused. Where a SMILES comes first, the peptide text is derived from it. Bridges are numbered along the chain shown (N, C = ends). X6 = O=C(CCC[*:2])[*:1]

Assay: Primary qHTS for inhibitors of nuclear receptor binding SET domain protein 2 (NSD2) in an isogenic RCH-ACV NSD2 p.E1099K mutant (9B) (AID 1645876); further: nearly all actives have a fitted effect of over 70% in size
Settings: RCH-ACV (leukaemia line) NSD2 E1099K (9B) viability, CellTiter-Glo, 72 h; series mostly up to 44.9 µM; activity change, negative = viability loss: at the top concentration
On the % scale 0 is the no-effect control and ±100 the full control effect; potency means the concentration at half of the fitted maximal effect.

SMILES | Potency | activity change, negative = viability loss | outcome
O=C(O)C[C@H](O)C[C@H](O)/C=C/c1c(C2CC2)nc2ccccc2c1-c1ccc(F)cc1 | 1.83 µM (active) and 1.18 µM (active) | – | –
CC(C)c1cc2c(c(O)c1O[C@@H]1O[C@H](CO)[C@@H](O)[C@H](O)[C@H]1O)CC1(O)CCC(O)C(C)(C)C1CC2 (stereo partly drawn) | – | -4.24% [at 17.3 µM] | –
COc1cc2c(cc1O)CCN[C@]21CS[C@@H]2c3c(OC(C)=O)c(C)c4c(c3[C@H](COC1=O)N1[C@@H]2[C@H]2c3c(cc(C)c(OC)c3O)C[C@@H]([C@@H]1O)N2C)OCO4 | 1.7 nM (active) | – | –
CC[C@H]1OC(=O)[C@H](C)[C@@H](OC2C[C@@](C)(OC)[C@@H](O)[C@H](C)O2)[C@H](C)[C@@H](OC2O[C@H](C)C[C@H](NC)[C@H]2O)[C@](C)(O)C[C@@H](C)CN(C)[C@H](C)[C@@H](O)[C@]1(C)O (stereo partly drawn) | – | -13% | –
CC[C@H](C)[C@@H]1NC(=O)[C@H](Cc2ccc(OC)cc2)NC(=O)CCCSC[C@@H](C(=O)N2CCC[C@H]2C(=O)N[C@@H](CC(C)C)C(=O)NCC(N)=O)NC(=O)[C@H](CC(N)=O)NC(=O)[C@H](CCC(N)=O)NC1=O (Y(Me)IQNCPLG-NH2; linker N-5 via X6) | – | 4% | –
CC(C)CC(=O)OC[C@H]1O[C@@](COC(=O)CC(C)C)(O[C@H]2O[C@H](CO)[C@@H](O)[C@H](O)[C@H]2O)[C@@H](OC(=O)CC(C)C)[C@@H]1OC(=O)CC(C)C | – | -25.9% [at 17.3 µM] | –
CC(C)CNC(=O)/C=C/CCCCc1ccc2c(c1)OCO2 | – | -5.25% | –
COC(=O)C1(Cc2ccc(O)cc2)OC(=O)C(OC)=C1c1ccc(O)cc1 (stereo not drawn) | – | -5.85% | –
CC(=O)NC(CCC(=O)O)C(=O)NCCc1ccc(O)cc1 (stereo not drawn) | – | 4.62% | –
CC1(C(=O)O)CCCC2(C)C1CCC13CC(CCC21)C1(CO)OC31 (stereo not drawn) | – | 0.18% | –
CC(=O)O[C@@H]1[C@H](O[C@@H]2O[C@H](CO)[C@@H](O)[C@H](O)[C@H]2O)[C@@H](O[C@@H]2O[C@@H](C)[C@H](O)[C@@H](O[C@@H]3O[C@H](CO)[C@@H](O)[C@H](O)[C@H]3O)[C@H]2O)[C@H](OC(=O)C23CCC4(C)C(=CCC5C6(C)CC(O)C(O[C@@H]7O[C@H](C(=O)O)[C@@H](O)[C@H](O)[C@H]7O)C(C)(C(=O)O)C6CCC54C)C2CC(C)(C)CC3O)O[C@@H]1C (stereo partly drawn) | – | – | inactive [at 9.23 µM]
CCC(C)(O)C(O)C(=O)OCc1ccc(O[C@@H]2O[C@H](CO)[C@@H](O)[C@H](O)[C@H]2O)cc1 (stereo partly drawn) | – | 0.791% [at 17.3 µM] | –
C[C@@H]1C(=O)O[C@H]2CC34[C@H]5C[C@@H](C(C)(C)C)C36[C@@H](OC(=O)[C@@H]6O)O[C@@]4(C(=O)O5)[C@]21O (stereo partly drawn) | – | -8.01% [at 17.3 µM] | –
C=CC(C)(O)CC/C=C(\C)C(=O)OC1CC2(C(=O)O)CCC3(C)C(=CCC4C5(C)CCC(OC6OC(COC7OCC(O)C(O)C7O)C(O)C(OC7OCC(O)C(O)C7O)C6OC6OC(CO)C(O)C(O)C6OC6OCC(O)C(O)C6O)C(C)(C)C5CCC43C)C2CC1(C)C (stereo not drawn) | – | -9.57% [at 9.23 µM] | –
C=CC(C)(C)C1(CC2NC(=O)C3CCCN3C2=O)C(=O)Nc2cc3c(cc21)C=CC(C)(C)O3 (stereo not drawn) | – | -0.66% [at 17.3 µM] | –
C=C1C(=O)O[C@H]2[C@H]1[C@@H](OC(=O)C(C)CO)C[C@@]1(C)[C@H](O)CCC(=O)[C@H]21 (stereo partly drawn) | – | -8.38% | –
CC1CC(=O)C2=C(O1)OC1(C)CCC3C(C)(C)C=CC(=O)C3(C)C1C2 (stereo not drawn) | – | 0.665% | –
O=C(/C=C/c1ccccc1)OCC1=CC[C@@H]2C(C(=O)O)=CO[C@@H](O[C@@H]3O[C@H](CO)[C@@H](O)[C@H](O)[C@H]3O)[C@H]12 | – | -0.176% [at 17.3 µM] | –
CC1OC(OC2C(O)C(C(=O)O)OC(OC3CCC4(C)C(CCC5(C)C4C=CC4=C6CC(C)(C)CC(O)C6(C)CCC45C)C3(C)C)C2OC2OCC(O)C(O)C2O)C(O)C(O)C1O (stereo not drawn) | – | – | inactive [at 9.23 µM]
C=C1CC2C3(C)C(OC(C)=O)CC(=O)OC(C)(C)C3C(O)C(OC(C)=O)C2(C)C2C(=O)OC(C)C(=O)C12C (stereo not drawn) | – | -15.7% [at 17.3 µM] | –
C/C(=C\CCC(C)(O)c1ccc(C)cc1)C(=O)O (stereo not drawn) | – | – | inactive
CC1CC(O)CC(C)(C)C1(O)CCO (stereo not drawn) | – | – | inactive [at 91.9 µM]
COC1CC(OC2CCC3(C)C(=CCC4C3CCC3(C)C(C(C)O)CCC43O)C2)OC(C)C1OC1OC(C)C(OC2OC(COC3OC(COC4OC(CO)C(O)C(O)C4O)C(O)C(O)C3O)C(O)C(O)C2O)C(OC)C1O (stereo not drawn) | – | – | inactive [at 9.23 µM]
